Experimental data: PubChem BioAssay (NCATS)
Results filed as inconclusive are left out. Activity calls are given as the source filed them. Calls come from the whole dose curve; as a rule, active = well fitted inhibition curve with a large enough effect; inconclusive = small, poorly fitted or top-dose-only effect; inactive = flat fitted curve, though single readings scatter.

Columns and labels:
[1] = test system: P94_40; experiment: qHTS profiling for inhibitors of Plasmodium falciparum proliferation (AID 504749);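 note: 0% = DMSO vehicle and full inhibition = artemisinin control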; conditions: P. falciparum in erythrocytes, SYBR Green DNA, 72 h; series mostly up to 28.7 µM
Procedure, shortened: (§1)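 Infected RBCs, 0.3% parasitemia/2.5% Hct final; cpd 72 h, 37 C, 5% CO2; lysis buffer with saponin/triton/SYBR Green I, o/n RT dark; FI 485/535; norm. to artemisinin (0.29 uM) and DMSO.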

[2] = test system: PAD; experiment: as above; conditions: P. falciparum in erythrocytes, SYBR Green DNA, 72 h; series mostly up to 28.7 µM
Procedure, shortened: as §1

[3] = test system: PC15; experiment: as above; conditions: P. falciparum in erythrocytes, SYBR Green DNA, 72 h; series mostly up to 28.7 µM
Procedure, shortened: as §1

[4] = test system: PC26; experiment: as above; conditions: P. falciparum in erythrocytes, SYBR Green DNA, 72 h; series mostly up to 28.7 µM
Procedure, shortened: as §1

[5] = test system: PC49; experiment: as above; conditions: P. falciparum in erythrocytes, SYBR Green DNA, 72 h; series mostly up to 28.7 µM
Procedure, shortened: as §1

[6] = test system: SC27B; experiment: as above; conditions: P. falciparum in erythrocytes, SYBR Green DNA, 72 h; series mostly up to 28.7 µM
Procedure, shortened: as §1

[7] = test system: TAB109; experiment: as above; conditions: P. falciparum in erythrocytes, SYBR Green DNA, 72 h; series mostly up to 28.7 µM
Procedure, shortened: as §1

[8] = test system: TAB113; experiment: as above; conditions: P. falciparum in erythrocytes, SYBR Green DNA, 72 h; series mostly up to 28.7 µM
Procedure, shortened: as §1

[9] = test system: TAB165; experiment: as above; conditions: P. falciparum in erythrocytes, SYBR Green DNA, 72 h; series mostly up to 28.7 µM
Procedure, shortened: as §1

[10] = test system: CRL-7250; experiment: Cytotoxic Profiling of Annotated Libraries Using Quantitative High-Throughput Screening (AID 1296008); conditions: Five cell lines viability, CellTiter-Glo ATP luminescence, 48-72 h; active compounds read low; for max response: % is set by controls: 0 for no effect and ±100 for the full control effect
Procedure, shortened: (§2)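 Cytotoxicity was measured as CellTiter-Glo ATP luminescence, read after 10 min at room temperature. Compound treatment of the cells lasted 48 or 72 hr at 37 degrees Celsius in a qHTS format.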

[11] = test system: HEK293; experiment: as above; conditions: Five cell lines viability, CellTiter-Glo ATP luminescence, 48-72 h; active compounds read low
Procedure, shortened: as §2

[12] = test system: HaCat; experiment: as above; conditions: Five cell lines viability, CellTiter-Glo ATP luminescence, 48-72 h; active compounds read low
Procedure, shortened: as §2

[13] = test system: KB-3-1; experiment: as above; conditions: Five cell lines viability, CellTiter-Glo ATP luminescence, 48-72 h, active compounds read low
Procedure, shortened: as §2

[14] = test system: NIH3T3; experiment: as above; conditions: Five cell lines viability, CellTiter-Glo ATP luminescence, 48-72 h; active compounds read low
Procedure, shortened: as §2

[15] = test system: HACAT; experiment: qHTS assay to identify novel small-molecules to repurpose for Merkel cell carcinoma treatment (AID 1296009); conditions: MCC and control cell lines, CellTiter-Glo viability, 72 h; at 44.8 µM (top of the series) unless noted
Procedure, shortened: (§3)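 72 hr, 37 degree celsius; NPC 8-pt / MIPE 11-pt dose response; compound pinned in DMSO; CellTiter-Glo, 10 min RT, luminescence; normalized to no-cell and DMSO controls.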

[16] = test system: MCC-13; experiment: as above; conditions: MCC and control cell lines, CellTiter-Glo viability, 72 h; series mostly up to 46 µM
Procedure, shortened: as §3

[17] = test system: MCC-26; experiment: as above; conditions: MCC and control cell lines, CellTiter-Glo viability, 72 h; series mostly up to 46 µM
Procedure, shortened: as §3

[18] = test system: MKL-1; experiment: as above; conditions: MCC and control cell lines, CellTiter-Glo viability, 72 h; series mostly up to 46 µM
Procedure, shortened: as §3

[19] = test system: HEK293T; experiment: as above; conditions: MCC and control cell lines, CellTiter-Glo viability, 72 h; at 44.8 µM (top of the series) unless noted
Procedure, shortened: as §3

[20] = test system: W2; experiment: qHTS profiling for inhibitors of Plasmodium falciparum proliferation (AID 504749);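 note: 0% = DMSO vehicle and full inhibition = artemisinin control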; conditions: P. falciparum in erythrocytes, SYBR Green DNA, 72 h; series mostly up to 28.7 µM
Procedure, shortened: as §1
Note: nearly all actives have a fitted effect of over 60% in size.

CC1CCN(CCCC(=O)c2ccc(F)cc2)CC1
inactive: Potency [1] | Potency [2] | Potency [3] | Potency [4] | Potency [5] | Potency [6] | Potency [7] | Potency [8] | Potency [9] | max response [10] -0.306% | max response [11] -0.532% | outcome [12] | max response [13] -11.3% | max response [14] -1.04% | outcome [15] | outcome [16] | outcome [17] | outcome [18]

CCCCCOC(=O)Nc1nc(=O)n([C@@H]2O[C@H](C)[C@@H](O)[C@H]2O)cc1F
inactive: outcome [10] | outcome [11] | outcome [12] | max response [13] -8.69% | max response [14] 3.66% | outcome [15] | outcome [19] | outcome [16] | outcome [17] | outcome [18]

C=CCOc1ccccc1OCC(O)CNC(C)C (stereo not given)
inactive: max response [10] -3.74% | max response [11] 3.92% | outcome [12] | max response [13] -1.61% | max response [14] 4.04% | outcome [15] | outcome [16] | outcome [17] | outcome [18]

C[C@@H](c1ncncc1F)C(O)(Cn1cncn1)c1ccc(F)cc1F (stereo not given in full)
inactive: max response [10] -4.65% | max response [11] 2.6% | outcome [12] | max response [13] -2.08% | max response [14] -3.08% | outcome [15] | outcome [16] | outcome [17] | outcome [18]

CC1CC(OC(=O)c2ccccc2O)CC(C)(C)C1 (stereo not given)
inactive: Potency [1] | Potency [2] | Potency [3] | Potency [4] | Potency [5] | Potency [6] | Potency [7] | Potency [8] | Potency [9] | max response [10] -4.46% | outcome [11] | outcome [12] | max response [13] -9.15% | max response [14] -4.04% | outcome [15] | outcome [19] | outcome [16] | outcome [17] | outcome [18]

CCC(C)(CN(C)C)OC(=O)c1ccccc1 (stereo not given)
inactive: max response [10] -17.5% | outcome [11] | outcome [12] | max response [13] 0.865% | max response [14] -14.8% | outcome [15] | outcome [19] | outcome [16] | outcome [17] | outcome [18]

CC1(c2ccccc2)OC(C(=O)O)=CC1=O (stereo not given)
inactive: max response [10] -0.824% | max response [11] 1.9% | outcome [12] | max response [13] 17.3% | max response [14] -3.39% | outcome [15] | outcome [16] | outcome [17] | outcome [18]

CC(CSC(=O)c1ccccc1)C(=O)N1C[C@@H](Sc2ccccc2)C[C@H]1C(=O)O (stereo not given in full)
inactive: Potency [1] | Potency [2] | Potency [3] | Potency [4] | Potency [5] | Potency [6] | Potency [7] | Potency [8] | Potency [9] | Potency [20] | max response [10] -5.72% | outcome [11] | outcome [12] | max response [13] -11.1% | max response [14] -0.681% | outcome [15] inactive [at 17.4 µM] | outcome [19] inactive [at 17.4 µM] | outcome [16] | outcome [17] | outcome [18]

CC(C)c1cc2c(cc1S(=O)(=O)O)[C@@]1(C)CCC[C@@](C)(C(=O)O)[C@@H]1CC2
inactive: Potency [1] | Potency [2] | Potency [3] | Potency [4] | Potency [5] | Potency [6] | Potency [7] | Potency [8] | Potency [9] | max response [10] -2.14% | max response [11] 0.927% | outcome [12] | max response [13] -7.82% | outcome [14] | outcome [15] | outcome [16] | outcome [17] | outcome [18]

CC(=O)OCC(=O)[C@@]1(O)CC[C@H]2[C@@H]3CCC4=CC(=O)C=C[C@]4(C)[C@@]3(F)[C@@H](O)C[C@@]21C
inactive: max response [10] 2.22% | outcome [11] | outcome [12] | max response [13] 29.8% | max response [14] 0.516% | outcome [15] | outcome [19] | outcome [16] | outcome [17] | outcome [18]

O=c1[nH]c(=O)n([C@H]2C[C@H](O)[C@@H](CO)O2)cc1I
inactive: outcome [10] | max response [11] -0.666% | outcome [12] | max response [13] 5.94% | outcome [14] | outcome [15] | outcome [16] | outcome [17] | outcome [18]

CN1C(=O)CC(c2ccccc2)C1=O (stereo not given)
inactive: max response [10] 1.89% | max response [11] -5.41% | outcome [12] | max response [13] 0.936% | outcome [14] | outcome [15] | outcome [16] | outcome [17] | outcome [18]

COC(=O)c1cccnc1
inactive: Potency [1] | Potency [2] | Potency [3] | Potency [4] | Potency [6] | Potency [7] | Potency [8] | Potency [9] | Potency [20] | max response [10] -1.99% | outcome [11] | outcome [12] | max response [13] 10% | max response [14] 0.586% | outcome [15] | outcome [19] | outcome [16] | outcome [17] | outcome [18]

O=C(O)c1cc(=O)c2ccccc2o1
inactive: Potency [1] | Potency [2] | Potency [3] | Potency [4] | Potency [5] | Potency [6] | Potency [7] | Potency [8] | Potency [9] | max response [10] 2.58% | max response [11] -0.978% | outcome [12] | max response [13] -5.78% | outcome [14] | outcome [15] | outcome [16] | outcome [17] | outcome [18]

CC(C)(C)NCC(O)COc1cccc2c1CCC(=O)N2 (stereo not given)
inactive: max response [10] 4.08% | max response [11] -0.291% | outcome [12] | max response [13] 7.08% | max response [14] 3.67% | outcome [15] | outcome [16] | outcome [17] | outcome [18]

CC(C)=CCC[C@@](C)(O)[C@H]1CC=C(C)CC1
inactive: max response [10] 1.58% | outcome [11] | outcome [12] | max response [13] 4.77% | max response [14] -5.4% | outcome [15] | outcome [19] | outcome [16] | outcome [17] | outcome [18]

O=C(NCC(O)CO)c1c(I)c(C(=O)NCC(O)CO)c(I)c(N(CCO)C(=O)CO)c1I (stereo not given)
inactive: max response [10] -2.46% | max response [11] -0.64% | outcome [12] | max response [13] 27.3% | max response [14] 2.96% | outcome [15] | outcome [16] | outcome [17] | outcome [18]
